# A number with no mark means an inactive call.
# Legend:
# Assay in all cases: log2 ratio of Biotin-Ahx-Ub-VS probe labelling (fragment/DMSO); higher = less target engagement (more negative = stronger competition), active = hit call of the paper (q ≤ 0.05, log2 ratio ≤ -1)
# Conditions in all cases: compound concentration: 200 uM; treatment time: 3 h
# OTUD6B = target: T1, OTUD6B (UniProt Q8N6M0)
# T1 sequence (whole entry): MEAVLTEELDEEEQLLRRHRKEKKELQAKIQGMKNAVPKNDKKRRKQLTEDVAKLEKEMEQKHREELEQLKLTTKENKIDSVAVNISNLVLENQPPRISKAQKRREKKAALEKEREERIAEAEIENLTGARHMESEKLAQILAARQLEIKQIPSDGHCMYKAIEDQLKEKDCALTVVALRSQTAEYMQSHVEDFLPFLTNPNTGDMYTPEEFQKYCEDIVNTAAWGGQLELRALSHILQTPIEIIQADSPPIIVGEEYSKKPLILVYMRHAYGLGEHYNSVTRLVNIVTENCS
# Outline: (§1)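 Average log2 ratios of fragment over vehicle were obtained by unpaired t-test from global-median-normalised Spectronaut label-free quantities. Proteins with ≥2 unique peptides were included. HEK293T lysate (495 µg per sample) was treated in triplicate with fragment at 200 µM or vehicle for 3 h, then with Biotin-Ahx-Ub-VS at 0.5 µM final for 1 h, and labelled DUBs were NeutrAvidin-enriched and run by diaPASEF LC-MS/MS.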
# OTUD7B = target: T2, OTUD7B (UniProt Q6GQQ9)
# T2 sequence (whole entry): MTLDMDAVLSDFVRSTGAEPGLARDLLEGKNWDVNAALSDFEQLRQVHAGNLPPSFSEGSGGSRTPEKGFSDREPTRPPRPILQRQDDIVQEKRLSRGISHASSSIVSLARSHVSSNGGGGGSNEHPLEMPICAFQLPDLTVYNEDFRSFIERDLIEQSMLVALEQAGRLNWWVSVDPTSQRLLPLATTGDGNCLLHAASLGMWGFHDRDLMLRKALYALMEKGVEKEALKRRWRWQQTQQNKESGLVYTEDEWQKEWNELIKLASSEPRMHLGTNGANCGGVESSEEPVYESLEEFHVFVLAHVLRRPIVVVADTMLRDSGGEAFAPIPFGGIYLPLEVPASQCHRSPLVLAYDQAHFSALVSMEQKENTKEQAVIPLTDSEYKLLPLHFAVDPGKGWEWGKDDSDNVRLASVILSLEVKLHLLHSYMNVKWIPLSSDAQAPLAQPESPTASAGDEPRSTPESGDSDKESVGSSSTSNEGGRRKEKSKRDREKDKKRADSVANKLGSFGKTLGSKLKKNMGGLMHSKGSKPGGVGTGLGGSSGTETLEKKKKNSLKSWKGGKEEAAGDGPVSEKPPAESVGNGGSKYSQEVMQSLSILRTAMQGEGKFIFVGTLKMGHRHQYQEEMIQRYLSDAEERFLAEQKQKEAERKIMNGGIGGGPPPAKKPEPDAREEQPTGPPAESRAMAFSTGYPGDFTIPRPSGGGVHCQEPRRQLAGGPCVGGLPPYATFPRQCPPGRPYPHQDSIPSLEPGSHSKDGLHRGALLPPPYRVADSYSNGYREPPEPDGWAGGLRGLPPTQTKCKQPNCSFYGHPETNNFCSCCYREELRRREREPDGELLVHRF
# Outline: as §1
# PRPF8 = PRPF8 (UniProt Q6P2Q9)
# Outline: as §1
# PSMD7 = target: T3, PSMD7 (UniProt P51665)
# T3 sequence (whole entry): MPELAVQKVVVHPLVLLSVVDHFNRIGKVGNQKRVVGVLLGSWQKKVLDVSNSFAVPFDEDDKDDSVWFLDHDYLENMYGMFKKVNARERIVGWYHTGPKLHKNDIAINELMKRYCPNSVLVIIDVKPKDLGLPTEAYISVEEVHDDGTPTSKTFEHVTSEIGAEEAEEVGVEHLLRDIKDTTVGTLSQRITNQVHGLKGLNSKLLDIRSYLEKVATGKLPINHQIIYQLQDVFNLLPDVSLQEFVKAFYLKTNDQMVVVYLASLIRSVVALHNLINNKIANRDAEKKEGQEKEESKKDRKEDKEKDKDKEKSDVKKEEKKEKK
# Outline: as §1
# UCHL1 = UCHL1 (UniProt P09936)
# UCHL1, sequence (P09936 whole entry, looked up): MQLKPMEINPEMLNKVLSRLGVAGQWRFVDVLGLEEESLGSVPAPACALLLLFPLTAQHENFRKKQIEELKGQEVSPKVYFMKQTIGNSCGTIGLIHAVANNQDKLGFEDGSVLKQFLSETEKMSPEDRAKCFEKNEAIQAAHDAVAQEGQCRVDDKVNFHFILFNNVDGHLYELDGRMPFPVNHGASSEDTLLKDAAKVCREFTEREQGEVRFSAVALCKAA
# Outline: as §1
# UCHL3 = target: T4, UCHL3 (UniProt P15374)
# T4 sequence (whole entry): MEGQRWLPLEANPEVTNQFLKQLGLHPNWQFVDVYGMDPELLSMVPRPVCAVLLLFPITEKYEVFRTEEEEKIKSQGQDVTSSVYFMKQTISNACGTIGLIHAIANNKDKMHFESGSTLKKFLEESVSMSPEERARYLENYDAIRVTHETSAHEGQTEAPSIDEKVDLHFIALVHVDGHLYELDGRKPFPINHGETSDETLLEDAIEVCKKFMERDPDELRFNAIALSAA
# Outline: as §1
# UCHL5 = target: T5, UCHL5 (UniProt Q9Y5K5)
# T5 sequence (whole entry): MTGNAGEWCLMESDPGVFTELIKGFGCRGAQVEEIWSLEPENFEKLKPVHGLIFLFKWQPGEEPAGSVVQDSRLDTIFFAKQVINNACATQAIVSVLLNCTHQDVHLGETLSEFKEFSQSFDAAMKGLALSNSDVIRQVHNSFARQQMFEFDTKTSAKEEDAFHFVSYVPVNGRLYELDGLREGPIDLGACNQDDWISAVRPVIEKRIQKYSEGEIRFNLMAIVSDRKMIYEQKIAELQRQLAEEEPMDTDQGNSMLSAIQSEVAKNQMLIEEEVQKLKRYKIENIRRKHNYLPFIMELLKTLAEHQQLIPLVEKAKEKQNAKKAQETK
# Outline: as §1
# USP10 = USP10 (UniProt Q14694)
# USP10, sequence (Q14694 whole entry): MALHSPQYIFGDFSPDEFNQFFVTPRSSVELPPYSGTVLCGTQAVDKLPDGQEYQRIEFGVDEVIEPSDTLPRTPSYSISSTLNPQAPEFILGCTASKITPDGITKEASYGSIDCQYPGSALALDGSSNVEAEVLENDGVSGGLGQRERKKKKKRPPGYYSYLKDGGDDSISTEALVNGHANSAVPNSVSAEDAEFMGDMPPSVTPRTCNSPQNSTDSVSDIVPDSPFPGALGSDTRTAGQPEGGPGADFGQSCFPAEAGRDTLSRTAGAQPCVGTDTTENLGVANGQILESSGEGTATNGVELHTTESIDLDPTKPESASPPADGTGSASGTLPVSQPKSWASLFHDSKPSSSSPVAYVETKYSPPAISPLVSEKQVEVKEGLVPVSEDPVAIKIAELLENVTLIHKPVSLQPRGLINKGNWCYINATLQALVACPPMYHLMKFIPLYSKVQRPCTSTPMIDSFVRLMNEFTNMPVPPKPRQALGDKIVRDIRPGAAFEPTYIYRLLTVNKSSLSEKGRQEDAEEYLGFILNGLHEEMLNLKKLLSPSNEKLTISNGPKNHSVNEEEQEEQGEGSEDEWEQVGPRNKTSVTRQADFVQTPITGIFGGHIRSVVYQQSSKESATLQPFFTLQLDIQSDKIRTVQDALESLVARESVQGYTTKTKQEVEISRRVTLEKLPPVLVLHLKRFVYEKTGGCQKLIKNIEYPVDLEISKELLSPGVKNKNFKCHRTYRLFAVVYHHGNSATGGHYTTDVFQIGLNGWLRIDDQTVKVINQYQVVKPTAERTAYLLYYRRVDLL
# Outline: as §1
# USP15 = target: T6, USP15 (UniProt Q9Y4E8)
# T6 sequence (whole entry): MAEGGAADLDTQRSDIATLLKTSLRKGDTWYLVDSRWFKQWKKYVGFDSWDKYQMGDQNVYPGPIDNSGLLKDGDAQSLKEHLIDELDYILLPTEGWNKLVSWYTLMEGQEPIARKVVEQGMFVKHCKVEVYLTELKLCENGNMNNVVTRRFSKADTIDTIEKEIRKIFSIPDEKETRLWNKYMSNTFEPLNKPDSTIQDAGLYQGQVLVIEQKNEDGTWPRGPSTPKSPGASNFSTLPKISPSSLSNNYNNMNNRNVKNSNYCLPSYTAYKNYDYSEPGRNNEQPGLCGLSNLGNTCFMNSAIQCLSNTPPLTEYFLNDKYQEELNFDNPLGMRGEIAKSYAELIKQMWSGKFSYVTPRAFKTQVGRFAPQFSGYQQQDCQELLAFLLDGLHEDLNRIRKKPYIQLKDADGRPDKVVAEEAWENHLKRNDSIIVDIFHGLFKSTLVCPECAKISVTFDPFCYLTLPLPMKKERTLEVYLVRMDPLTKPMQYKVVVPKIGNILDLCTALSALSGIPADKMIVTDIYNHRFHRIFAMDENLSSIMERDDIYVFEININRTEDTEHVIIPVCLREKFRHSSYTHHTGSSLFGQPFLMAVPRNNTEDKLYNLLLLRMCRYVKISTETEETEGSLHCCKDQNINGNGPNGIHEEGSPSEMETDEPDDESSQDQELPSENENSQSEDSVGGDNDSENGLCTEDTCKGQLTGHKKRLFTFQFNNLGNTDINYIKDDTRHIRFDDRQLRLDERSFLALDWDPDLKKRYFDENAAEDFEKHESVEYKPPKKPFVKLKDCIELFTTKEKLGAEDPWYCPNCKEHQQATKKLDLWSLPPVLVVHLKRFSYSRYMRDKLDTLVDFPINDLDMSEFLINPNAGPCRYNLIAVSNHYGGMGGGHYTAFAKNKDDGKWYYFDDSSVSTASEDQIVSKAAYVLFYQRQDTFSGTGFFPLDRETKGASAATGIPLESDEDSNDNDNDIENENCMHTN
# Outline: as §1
# USP16 = USP16 (UniProt Q9Y5T5)
# USP16, sequence (Q9Y5T5 whole entry, looked up): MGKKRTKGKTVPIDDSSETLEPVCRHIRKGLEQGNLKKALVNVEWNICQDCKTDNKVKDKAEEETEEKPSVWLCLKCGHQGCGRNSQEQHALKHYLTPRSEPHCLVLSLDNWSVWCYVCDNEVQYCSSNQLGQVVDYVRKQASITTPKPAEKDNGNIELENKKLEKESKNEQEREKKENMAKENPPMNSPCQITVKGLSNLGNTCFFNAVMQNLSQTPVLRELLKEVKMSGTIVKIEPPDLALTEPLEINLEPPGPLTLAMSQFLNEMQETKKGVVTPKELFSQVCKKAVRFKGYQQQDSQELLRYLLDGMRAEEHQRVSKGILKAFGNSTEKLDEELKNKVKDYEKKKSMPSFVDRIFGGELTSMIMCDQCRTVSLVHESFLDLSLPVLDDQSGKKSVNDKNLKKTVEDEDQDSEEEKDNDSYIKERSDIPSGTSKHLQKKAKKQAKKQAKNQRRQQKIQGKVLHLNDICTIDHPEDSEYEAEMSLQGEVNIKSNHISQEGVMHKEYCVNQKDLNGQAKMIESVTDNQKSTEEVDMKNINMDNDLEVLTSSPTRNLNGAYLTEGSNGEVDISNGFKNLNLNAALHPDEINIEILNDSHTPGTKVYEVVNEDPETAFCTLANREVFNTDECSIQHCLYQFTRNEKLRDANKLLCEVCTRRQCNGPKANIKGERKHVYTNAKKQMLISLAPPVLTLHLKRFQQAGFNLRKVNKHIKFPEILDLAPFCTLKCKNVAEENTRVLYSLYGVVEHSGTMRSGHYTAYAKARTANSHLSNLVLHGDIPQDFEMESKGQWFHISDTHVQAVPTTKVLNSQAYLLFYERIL
# Outline: as §1
structure (smiles),measurement,setting,value
Cc1ccccc1OCC(=O)N1CCN(C(=O)CCl)CC1,log2 ratio of Biotin-Ahx-Ub-VS probe labelling,OTUD6B,-0.157
same,log2 ratio of Biotin-Ahx-Ub-VS probe labelling,OTUD7B,-0.203
same,log2 ratio of Biotin-Ahx-Ub-VS probe labelling,PRPF8,0.281
same,log2 ratio of Biotin-Ahx-Ub-VS probe labelling,PSMD7,0.113
same,log2 ratio of Biotin-Ahx-Ub-VS probe labelling,UCHL1,-1.52 (active)
same,log2 ratio of Biotin-Ahx-Ub-VS probe labelling,UCHL3,0.461
same,log2 ratio of Biotin-Ahx-Ub-VS probe labelling,UCHL5,-0.137
same,log2 ratio of Biotin-Ahx-Ub-VS probe labelling,USP10,-0.173
same,log2 ratio of Biotin-Ahx-Ub-VS probe labelling,USP15,-0.416
same,log2 ratio of Biotin-Ahx-Ub-VS probe labelling,USP16,-0.973
